± gives the standard deviation of the averaged measurements.
Key:
Assay in all cases: relative enzymatic activity vs untreated control (fraction); higher = less inhibition
Details in all cases: 100 µM; incubation time: 2 h at 37 C
[1] = test system: DNA gyrase
Description: (§1)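 In vitro enzymatic inhibition assays (ProFoldin kits) for 12 purified essential E. coli enzymes or complexes, each treated with 218 active antibacterial compounds at 100 µM for 2 h at 37°C. Read-outs were fluorescence or absorbance (phosphate detection, dye binding), converted to activity via standard curves and expressed relative to untreated DMSO controls.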

[2] = molecular target: DNA helicase (UniProt P0ACB1)
Chain of DNA helicase (P0ACB1 whole entry): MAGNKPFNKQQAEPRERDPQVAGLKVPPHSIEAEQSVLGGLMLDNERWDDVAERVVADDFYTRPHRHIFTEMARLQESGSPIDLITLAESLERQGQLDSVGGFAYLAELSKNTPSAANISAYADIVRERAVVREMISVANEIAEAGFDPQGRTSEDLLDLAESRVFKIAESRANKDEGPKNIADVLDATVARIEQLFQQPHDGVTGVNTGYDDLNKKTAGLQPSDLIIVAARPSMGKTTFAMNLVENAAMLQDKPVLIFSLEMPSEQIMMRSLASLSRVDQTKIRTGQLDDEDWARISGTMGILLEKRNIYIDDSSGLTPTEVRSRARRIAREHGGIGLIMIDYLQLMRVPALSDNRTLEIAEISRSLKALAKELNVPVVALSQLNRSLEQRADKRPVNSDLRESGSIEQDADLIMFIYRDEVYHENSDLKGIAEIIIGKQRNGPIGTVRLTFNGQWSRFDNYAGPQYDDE
Description: as §1

[3] = molecular target: DNA ligase (UniProt B1XA82)
Chain of DNA ligase (B1XA82 whole entry): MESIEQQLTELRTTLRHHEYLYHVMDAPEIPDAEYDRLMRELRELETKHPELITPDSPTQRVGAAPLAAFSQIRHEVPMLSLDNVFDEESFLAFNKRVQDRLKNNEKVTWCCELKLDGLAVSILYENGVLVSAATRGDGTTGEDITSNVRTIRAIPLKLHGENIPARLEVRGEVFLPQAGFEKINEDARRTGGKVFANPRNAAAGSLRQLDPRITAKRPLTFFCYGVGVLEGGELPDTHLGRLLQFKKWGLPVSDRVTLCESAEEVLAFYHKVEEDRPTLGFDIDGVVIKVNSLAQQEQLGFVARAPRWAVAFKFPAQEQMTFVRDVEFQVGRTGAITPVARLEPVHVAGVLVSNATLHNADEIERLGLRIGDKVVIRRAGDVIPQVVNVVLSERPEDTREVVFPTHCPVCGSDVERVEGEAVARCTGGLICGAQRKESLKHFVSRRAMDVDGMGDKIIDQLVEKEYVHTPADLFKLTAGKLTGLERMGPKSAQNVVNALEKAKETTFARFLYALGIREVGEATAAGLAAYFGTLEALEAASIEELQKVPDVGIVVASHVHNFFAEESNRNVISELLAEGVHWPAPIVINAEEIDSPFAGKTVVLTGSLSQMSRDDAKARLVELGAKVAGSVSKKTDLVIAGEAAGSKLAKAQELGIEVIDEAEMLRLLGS
Description: as §1

[4] = molecular target: DNA polymerase (UniProt P10443)
Chain of DNA polymerase (P10443 whole entry): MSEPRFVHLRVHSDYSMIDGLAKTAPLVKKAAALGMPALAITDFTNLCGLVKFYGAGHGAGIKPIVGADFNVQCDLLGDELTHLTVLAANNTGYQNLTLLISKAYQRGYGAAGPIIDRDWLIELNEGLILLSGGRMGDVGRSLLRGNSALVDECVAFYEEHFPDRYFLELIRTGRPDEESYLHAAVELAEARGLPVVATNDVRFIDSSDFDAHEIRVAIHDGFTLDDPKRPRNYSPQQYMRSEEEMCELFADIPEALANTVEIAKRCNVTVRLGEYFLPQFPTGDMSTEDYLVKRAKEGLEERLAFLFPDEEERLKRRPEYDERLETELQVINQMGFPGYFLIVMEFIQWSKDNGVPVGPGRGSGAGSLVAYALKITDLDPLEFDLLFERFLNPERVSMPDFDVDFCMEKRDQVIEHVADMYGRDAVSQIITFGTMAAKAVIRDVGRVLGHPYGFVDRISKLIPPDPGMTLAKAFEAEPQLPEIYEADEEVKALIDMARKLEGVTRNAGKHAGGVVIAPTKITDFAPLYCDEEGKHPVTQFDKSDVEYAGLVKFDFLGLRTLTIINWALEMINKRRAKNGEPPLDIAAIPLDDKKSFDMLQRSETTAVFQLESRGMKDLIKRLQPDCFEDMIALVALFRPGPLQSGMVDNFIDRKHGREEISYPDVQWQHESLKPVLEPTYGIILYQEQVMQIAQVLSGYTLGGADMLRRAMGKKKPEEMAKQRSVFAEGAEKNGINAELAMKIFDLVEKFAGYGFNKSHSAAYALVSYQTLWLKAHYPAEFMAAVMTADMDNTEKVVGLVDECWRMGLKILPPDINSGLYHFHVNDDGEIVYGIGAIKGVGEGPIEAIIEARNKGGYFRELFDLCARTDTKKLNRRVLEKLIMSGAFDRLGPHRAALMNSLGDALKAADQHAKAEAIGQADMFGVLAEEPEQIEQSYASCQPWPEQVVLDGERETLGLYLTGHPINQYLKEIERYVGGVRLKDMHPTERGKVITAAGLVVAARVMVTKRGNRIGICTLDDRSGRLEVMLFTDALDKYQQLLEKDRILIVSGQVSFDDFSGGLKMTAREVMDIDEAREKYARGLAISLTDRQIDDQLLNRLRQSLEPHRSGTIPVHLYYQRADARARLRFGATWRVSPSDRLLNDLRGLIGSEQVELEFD
Description: as §1

[5] = molecular target: DNA primase (UniProt P0ABS7)
Chain of DNA primase (P0ABS7 whole entry): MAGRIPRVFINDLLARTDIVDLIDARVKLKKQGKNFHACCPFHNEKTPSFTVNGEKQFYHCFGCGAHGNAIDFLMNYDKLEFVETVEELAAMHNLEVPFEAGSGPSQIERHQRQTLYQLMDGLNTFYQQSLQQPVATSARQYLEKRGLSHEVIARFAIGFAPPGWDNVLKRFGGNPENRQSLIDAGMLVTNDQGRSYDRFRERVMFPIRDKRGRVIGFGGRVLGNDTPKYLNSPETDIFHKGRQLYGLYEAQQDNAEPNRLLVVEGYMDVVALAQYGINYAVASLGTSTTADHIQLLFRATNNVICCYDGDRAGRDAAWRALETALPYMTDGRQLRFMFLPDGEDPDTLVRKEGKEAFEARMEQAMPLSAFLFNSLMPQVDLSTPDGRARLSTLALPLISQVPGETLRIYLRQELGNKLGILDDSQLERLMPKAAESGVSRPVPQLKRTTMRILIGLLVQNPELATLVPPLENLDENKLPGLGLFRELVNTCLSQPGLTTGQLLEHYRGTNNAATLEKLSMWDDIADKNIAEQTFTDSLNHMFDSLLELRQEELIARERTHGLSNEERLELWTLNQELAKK
Description: as §1

[6] = molecular target: GlmU (UniProt A7ZTU1)
Chain of GlmU (A7ZTU1 whole entry, looked up): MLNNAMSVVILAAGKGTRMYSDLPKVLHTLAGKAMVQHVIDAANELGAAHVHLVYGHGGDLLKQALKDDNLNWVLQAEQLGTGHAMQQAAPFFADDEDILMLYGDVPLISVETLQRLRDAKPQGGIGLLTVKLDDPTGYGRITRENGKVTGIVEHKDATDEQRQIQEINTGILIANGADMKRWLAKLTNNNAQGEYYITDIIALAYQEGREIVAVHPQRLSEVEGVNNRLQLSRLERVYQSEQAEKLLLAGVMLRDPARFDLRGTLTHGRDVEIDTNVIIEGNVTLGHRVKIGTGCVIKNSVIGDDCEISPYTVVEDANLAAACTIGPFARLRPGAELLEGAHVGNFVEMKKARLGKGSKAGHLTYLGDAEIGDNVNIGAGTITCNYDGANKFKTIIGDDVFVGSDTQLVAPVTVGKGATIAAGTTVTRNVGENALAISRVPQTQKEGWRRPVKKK
Description: as §1

[7] = molecular target: Guanlyate kinase (UniProt Q0TBG1)
Chain of Guanlyate kinase (Q0TBG1 whole entry): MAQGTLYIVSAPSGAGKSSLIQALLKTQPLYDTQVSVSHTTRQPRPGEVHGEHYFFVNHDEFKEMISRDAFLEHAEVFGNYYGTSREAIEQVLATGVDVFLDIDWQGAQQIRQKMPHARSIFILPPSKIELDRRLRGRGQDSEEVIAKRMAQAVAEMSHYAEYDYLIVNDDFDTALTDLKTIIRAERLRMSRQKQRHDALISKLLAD
Description: as §1

[8] = molecular target: MurA (UniProt Q3YX52)
Chain of MurA (Q3YX52 whole entry): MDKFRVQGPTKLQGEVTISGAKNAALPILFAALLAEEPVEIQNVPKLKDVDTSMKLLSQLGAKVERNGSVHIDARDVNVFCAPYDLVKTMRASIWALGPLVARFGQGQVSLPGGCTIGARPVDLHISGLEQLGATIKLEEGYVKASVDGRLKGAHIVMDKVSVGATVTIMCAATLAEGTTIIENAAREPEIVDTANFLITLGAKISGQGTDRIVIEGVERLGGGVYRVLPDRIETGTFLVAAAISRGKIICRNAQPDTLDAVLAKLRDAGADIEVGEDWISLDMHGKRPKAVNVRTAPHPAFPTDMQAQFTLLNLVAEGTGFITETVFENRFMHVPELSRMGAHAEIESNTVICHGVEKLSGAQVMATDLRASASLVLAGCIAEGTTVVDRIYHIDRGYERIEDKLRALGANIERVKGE
Description: as §1

[9] = molecular target: T1, MurD (UniProt P14900)
T1 sequence (whole entry): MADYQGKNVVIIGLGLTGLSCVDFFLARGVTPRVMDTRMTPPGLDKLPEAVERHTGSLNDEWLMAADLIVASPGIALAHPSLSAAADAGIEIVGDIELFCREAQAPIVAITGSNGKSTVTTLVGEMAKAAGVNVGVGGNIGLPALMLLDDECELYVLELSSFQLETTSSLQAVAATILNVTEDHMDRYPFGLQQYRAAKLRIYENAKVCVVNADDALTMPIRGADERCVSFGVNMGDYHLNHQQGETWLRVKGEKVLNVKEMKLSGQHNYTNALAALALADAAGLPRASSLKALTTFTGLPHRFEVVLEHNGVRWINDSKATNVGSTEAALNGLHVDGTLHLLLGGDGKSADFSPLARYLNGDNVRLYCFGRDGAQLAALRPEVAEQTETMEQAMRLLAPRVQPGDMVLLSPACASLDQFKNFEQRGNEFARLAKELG
Description: as §1

[10] = molecular target: T2, MurF (UniProt P11880)
T2 sequence (whole entry): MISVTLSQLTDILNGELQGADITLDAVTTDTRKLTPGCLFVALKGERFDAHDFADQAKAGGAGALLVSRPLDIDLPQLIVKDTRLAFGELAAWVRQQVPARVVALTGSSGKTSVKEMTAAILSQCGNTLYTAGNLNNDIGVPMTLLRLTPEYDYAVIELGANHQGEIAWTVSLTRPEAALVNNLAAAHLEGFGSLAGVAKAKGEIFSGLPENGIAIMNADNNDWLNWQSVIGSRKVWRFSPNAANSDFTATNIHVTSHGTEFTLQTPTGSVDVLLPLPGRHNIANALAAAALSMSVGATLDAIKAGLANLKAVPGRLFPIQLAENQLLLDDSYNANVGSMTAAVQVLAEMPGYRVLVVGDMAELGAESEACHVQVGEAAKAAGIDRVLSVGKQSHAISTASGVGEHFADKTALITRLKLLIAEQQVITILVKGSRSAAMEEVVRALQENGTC
Description: as §1

[11] = test system: RNA polymerase
Description: as §1

| SMILES | relative enzymatic activity [1] | relative enzymatic activity [2] | relative enzymatic activity [3] | relative enzymatic activity [4] | relative enzymatic activity [5] | relative enzymatic activity [6] | relative enzymatic activity [7] | relative enzymatic activity [8] | relative enzymatic activity [9] | relative enzymatic activity [10] | relative enzymatic activity [11] |
| --- | --- | --- | --- | --- | --- | --- | --- | --- | --- | --- | --- |
| CN(C)C1C(O)=C(C(N)=O)C(=O)C2(O)C(O)=C3C(=O)c4c(O)cccc4C(C)(O)C3CC12.Cl (configuration not stated) | 0.904 ± 0.27 | 0.696 ± 0.28 | 1.03 ± 0.033 | 1.37 ± 0.52 | 0.711 ± 0.17 | 0.9683 ± 0.0011 | 1.05 ± 0.046 | 0.712 ± 0.038 | 0.627 ± 0.43 | 0.964 ± 0.2 | 0.857 ± 0.014 |
| CN(C)CCOC(c1ccccc1)c1ccccc1.Cn1c(=O)c2[nH]c(Cl)nc2n(C)c1=O | 0.811 ± 0.45 | 0.604 ± 0.17 | 1.01 ± 0.12 | 1.32 ± 0.34 | 0.75 ± 0.22 | 0.939 ± 0.018 | 1.05 ± 0.066 | 0.697 ± 0.022 | 0.596 ± 0.39 | 0.534 ± 0.75 | 0.923 ± 0.069 |
| CC(=O)On1cc(F)c(=O)[nH]c1=O | 0.636 ± 0.53 | 0.603 ± 0.23 | 0.979 ± 0.23 | 1.03 ± 0.18 | 0.765 ± 0.056 | 0.977 ± 0.015 | 0.859 ± 0.015 | 0.673 ± 0.096 | 0.464 ± 0.59 | 0.933 ± 0.22 | 0.746 ± 0.13 |
| CCC1OC(=O)C(C)C(=O)C(C)C(OC2OC(C)CC(N(C)C)C2O)C(C)(OC)CC(C)C(=O)C(C)C2N(CCCCn3cnc(-c4cccnc4)c3)C(=O)OC12C (configuration not stated) | 0.862 ± 0.39 | 0.396 ± 0.024 | 1.1 ± 0.3 | 1.24 ± 0.3 | 0.854 ± 0.012 | 0.9359 ± 0.0057 | 0.967 ± 0.099 | 0.668 ± 0.05 | 0.525 ± 0.34 | 0.799 ± 0.13 | 0.822 ± 0.037 |
| O=c1[nH]c(=O)n([C@@H]2C[C@@H](O)[C@@H](CO)O2)cc1F | 1.07 ± 0.043 | 0.591 ± 0.15 | 0.947 ± 0.062 | 0.708 ± 0.44 | 0.873 ± 0.022 | 1.03 ± 0.065 | 0.967 ± 0.1 | 0.74 ± 0.18 | 0.604 ± 0.39 | 1.01 ± 0.22 | 0.834 ± 0.019 |
| CN(C)c1ccc(O)c2c1C[C@@H]1C[C@@H]3[C@@H](N(C)C)C(=O)C(C(N)=O)=C(O)[C@]3(O)C(=O)[C@H]1C2=O | 0.00646 ± 0.0091 | 0.123 ± 0.0035 | 0.699 ± 0.021 | 0.021 ± 0.0081 | 0.424 ± 0.027 | 0.655 ± 0.21 | 0.152 ± 0.014 | 0.0751 ± 0.025 | 0.665 ± 0.43 | 1.21 ± 0.043 | 0.00236 ± 0.0021 |
| CN1CCN(c2cc3c(cc2F)c(=O)c(C(=O)O)cn3-c2ccc(F)cc2)CC1.Cl | 0.0325 ± 0.046 | 0.445 ± 0.075 | 1.46 ± 0.11 | 1.3 ± 0.33 | 0.681 ± 0.17 | 0.957 ± 0.011 | 0.9286 ± 0.0092 | 0.593 ± 0.055 | 0.566 ± 0.37 | 0.959 ± 0.17 | 0.929 ± 0.056 |
| CCn1cc(C(=O)O)c(=O)c2cnc(N3CCNCC3)nc21 | 0.262 ± 0.12 | 0.533 ± 0.057 | 0.92 ± 0.084 | 1.16 ± 0.2 | 0.876 ± 0.015 | 0.94 ± 0.024 | 0.891 ± 0.16 | 0.865 ± 0.047 | 0.583 ± 0.38 | 1.136 ± 0.011 | 0.83 ± 0.027 |
| CN(C)C1C(O)=C(C(N)=O)C(=O)C2(O)C(O)=C3C(=O)c4c(O)ccc(Cl)c4C(C)(O)C3CC12.Cl (configuration not stated) | 1.15 ± 0.17 | 0.47 ± 0.023 | 1.03 ± 0.23 | 1.35 ± 0.47 | 0.707 ± 0.21 | 0.974 ± 0.048 | 0.961 ± 0.076 | 0.767 ± 0.014 | 0.584 ± 0.37 | 0.93 ± 0.17 | 0.822 ± 0.027 |
| CCCC[P+](CCCC)(CCCC)Cc1ccc(NC(=O)[C@H](Cc2ccc3ccccc3c2)N/C(=N/C2CCCCC2)NC2CCCCC2)cc1 | 0.00696 ± 0.0098 | 0.0186 ± 0.0015 | 1.08 ± 0.094 | 0.73 ± 0.026 | 0.595 ± 0.0097 | 0.134 ± 0.011 | 0.223 ± 0.023 | 0.0355 ± 0.0073 | 0.167 ± 0.12 | 0.108 ± 0.017 | 0.346 ± 0.01 |
| CON=C(C(=O)NC1C(=O)N2C(C(=O)[O-])=C(COC(C)=O)CSC12)c1csc(N)n1.[Na+] (configuration not stated) | 0.696 ± 0.52 | 0.4103 ± 0.0017 | 0.569 ± 0.58 | 1.11 ± 0.28 | 0.68 ± 0.16 | 0.914 ± 0.13 | 1.04 ± 0.053 | 0.0697 ± 0.016 | 0.575 ± 0.37 | 0.939 ± 0.19 | 0.608 ± 0.48 |
| CCCCCCCCCCCCC[N+](C)(C)Cc1ccccc1.O.[Cl-] | 0.0515 ± 0.073 | 0.0193 ± 0.00021 | 0.811 ± 0.32 | 0.208 ± 0.0053 | 0.482 ± 0.019 | 0.157 ± 0.036 | 0.171 ± 0.062 | 0.051 ± 0.015 | 0.115 ± 0.035 | 0.102 ± 0.021 | 0.32 ± 0.068 |
| NC(=O)NN=Cc1ccc([N+](=O)[O-])o1 | 0.958 ± 0.23 | 0.58 ± 0.06 | 1.11 ± 0.018 | 1.32 ± 0.48 | 0.739 ± 0.24 | 0.955 ± 0.085 | 0.897 ± 0.13 | 0.491 ± 0.15 | 0.559 ± 0.37 | 0.933 ± 0.28 | 0.8 ± 0.09 |
| CN(C)[C@@H]1C(=O)[C@@H](C(N)=O)C(=O)[C@@]2(O)C(=O)[C@H]3C(=O)c4c(O)ccc(Cl)c4[C@@H](O)[C@H]3C[C@@H]12 | 1.05 ± 0.19 | 0.508 ± 0.1 | 0.858 ± 0.066 | 1.17 ± 0.28 | 0.754 ± 0.018 | 1.02 ± 0.063 | 0.831 ± 0.16 | 0.336 ± 0.14 | 0.621 ± 0.42 | 0.975 ± 0.23 | 0.749 ± 0.19 |
| COc1c(N2CCNC(C)C2)c(F)cc2c(=O)c(C(=O)O)cn(C3CC3)c12 (configuration not stated) | 0.0476 ± 0.067 | 0.48 ± 0.021 | 0.942 ± 0.14 | 1.09 ± 0.15 | 0.876 ± 0.017 | 0.989 ± 0.034 | 0.899 ± 0.084 | 0.804 ± 0.16 | 0.577 ± 0.36 | 0.942 ± 0.26 | 0.763 ± 0.0079 |
| CON=C(C(=O)NC1C(=O)N2C(C(=O)OCOC(=O)C(C)(C)C)=C(C=Cc3scnc3C)CSC12)c1csc(N)n1 (configuration not stated) | 0.894 ± 0.26 | 0.379 ± 0.064 | 1.24 ± 0.4 | 1.24 ± 0.33 | 0.894 ± 0.029 | 0.914 ± 0.031 | 0.794 ± 0.14 | 0.253 ± 0.062 | 0.568 ± 0.41 | 0.893 ± 0.24 | 0.872 ± 0.034 |
| Cc1nnc(SCC2=C(C(=O)[O-])N3C(=O)C(NC(=O)Cn4cnnn4)C3SC2)s1.[Na+] (configuration not stated) | 1.26 ± 0.15 | 0.672 ± 0.26 |  | 1.45 ± 0.57 | 0.707 ± 0.18 | 0.951 ± 0.036 | 1.13 ± 0.052 | 0.255 ± 0.063 | 0.612 ± 0.43 | 0.89 ± 0.17 | 0.961 ± 0.05 |
| Cn1sccc1=O | 0.437 ± 0.62 | 0.607 ± 0.19 | 1 ± 0.053 | 1 ± 0.17 | 0.8591 ± 0.0028 | 0.622 ± 0.045 | 0.903 ± 0.084 | 0.0867 ± 0.0083 | 0.579 ± 0.4 | 0.968 ± 0.27 | 0.847 ± 0.097 |

Source: the supplement of paper PMC9446081
